Hits are enriched below; roughly 3.9% of the tested compounds scored in any of these assays.
D1 PAM: Potentiators of Human D1 Dopamine Receptor: qHTS | 0.036% of 360,000 active | AID 504651, 2011 | potentiation, % at 10 µM | D(1A) dopamine receptor (Homo sapiens), P21728 | HEK293 TREx D1 cells, calcium flux, dopamine EC20 potentiation; in the data active = potentiation above about 30%; also: 0% is about no effect
D1 antag: Antagonist of Human D 1 Dopamine Receptor: qHTS | D(1A) dopamine receptor (Homo sapiens), P21728 | activity change, negative = inhibition, % at 10 µM | HEK293 TREx D1 cells, calcium flux, dopamine EC80; hits give low values | 3.2% of 360,000 active; in the data active = activity change below about -30%; also: % is scaled to controls: 0 for no effect and ±100 for the full control effect
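Cells carrying a force-coupled, tetracycline-inducible human D1 receptor report calcium flux. Each well gets a 10 s baseline, compound with 180 s monitoring, then an EC80 dopamine stimulus with a second 180 s kinetic read.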
D1 ag: Allosteric Agonists of the Human D1 Dopamine Receptor: qHTS. D(1A) dopamine receptor (Homo sapiens), P21728. HEK293 T-REx D1 cells, calcium flux, agonist mode. activation, % at 2 µM. 1% of 360,000 active; in the data active = activation above about 30%; also: 0% is about no effect
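Tetracycline-induced HEK293 TREx D1 cells, force-coupled to calcium signalling, were dye-loaded with a no-wash calcium kit. Compound was pin-added after a 10 s baseline. Fluorescence was read kinetically at 1 cycle/s for 180 s, with calcium rises flagged as agonism.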
USP2a block: qHTS Assay for Inhibitors of Ubiquitin-specific Protease USP2a Using CHOP2 as the Reporter; 0.01% of 330,000 active; USP2 core, Ub-CHOP2 coupled fluorogenic reporter, 485/531; Potency, µM (titrated, usually from 38.3 µM), without a hit: at the highest dose activity change, negative = inhibition, usual class: inhibitors; AID 463254, 2010;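 also: potency is read from the fitted curve at half-maximal effect; plate controls were DMSO wells for no effect and full inhibition by NEM control for full effect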
Target sequence (O75604 whole entry, looked up): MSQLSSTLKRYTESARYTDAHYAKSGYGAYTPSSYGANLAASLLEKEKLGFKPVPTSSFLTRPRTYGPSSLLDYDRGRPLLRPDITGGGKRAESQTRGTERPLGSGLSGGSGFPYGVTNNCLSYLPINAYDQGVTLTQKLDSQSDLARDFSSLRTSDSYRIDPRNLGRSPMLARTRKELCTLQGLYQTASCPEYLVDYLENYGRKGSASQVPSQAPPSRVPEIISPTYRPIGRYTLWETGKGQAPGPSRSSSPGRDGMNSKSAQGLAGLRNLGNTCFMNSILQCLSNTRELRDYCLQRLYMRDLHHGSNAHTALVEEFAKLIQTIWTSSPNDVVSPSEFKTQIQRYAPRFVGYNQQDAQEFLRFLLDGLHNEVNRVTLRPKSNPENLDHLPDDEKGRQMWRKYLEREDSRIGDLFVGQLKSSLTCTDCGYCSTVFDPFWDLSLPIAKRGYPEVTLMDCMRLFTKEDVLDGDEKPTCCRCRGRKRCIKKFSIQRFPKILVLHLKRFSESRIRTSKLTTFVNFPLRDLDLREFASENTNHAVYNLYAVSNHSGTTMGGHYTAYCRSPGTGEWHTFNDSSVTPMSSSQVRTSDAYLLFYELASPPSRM
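Deubiquitinase activity read as fluorescence (485/531 nm) after Ub-CHOP2 cleavage activates the enterokinase reporter on its substrate; USP2 core 10nM, Ub-CHOP2 and substrate 25nM each, 30min compound preincubation then 60min RT; data normalized to NEM, curves fitted.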
GALK inhibitor: qHTS Assay for Inhibitors of Human Galactokinase (GALK); P51570; 0.007% of 270,000 active; Purified GALK, Kinase-Glo residual ATP luminescence; Potency, µM (doses to about 57.5 µM), for inactives: top-dose activity change, negative = inhibition, most hits filed as inhibitors; also: potency is read from the fitted curve at half-maximal effect; % is scaled to controls: 0 for no effect and ±100 for the full control effect
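ATP-depletion format; final 35 uM ATP, 100 uM D-galactose, 5 nM enzyme; pH 8.0 HEPES/Mg2+ buffer; 60 min RT; luminescence read 10 min after detection reagent.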
Eya2 inh: qHTS Assay for Inhibitors of the Phosphatase Activity of Eya2; recombinant Eya2, OMFP fluorescence dephosphorylation (OMFP is methylfluorescein phosphate); 0.006% of 330,000 active; Potency, µM (doses to about 76.9 µM), for inactives: at the highest dose activity, negative = inhibition, actives largely listed as inhibitors; Protein phosphatase EYA2 (Homo sapiens), O00167; also: potency is read from the fitted curve at half-maximal effect; % is scaled to controls: 0 for no effect and ±100 for the full control effect
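Eya2 protein (added as 0.2 uM solution) was preincubated with compound for 10 min at ambient temperature in 50 mM HEPES pH 7.5, 50 mM NaCl, 5 uM MgCl2, 0.05% BSA, 1 mM DTT. OMFP (added at 50 uM) then reacted 10 min; fluorescence read at 485/525 nm.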
* hit, by the source's call; x = not tested or not shown. Unless noted, calls follow the shape of the dose curve; as a rule, active = well fitted inhibition curve with a large enough effect; inconclusive = small, poorly fitted or top-dose-only effect, or effect the other way; inactive = flat fitted curve, though single readings scatter.

SMILES | D1 PAM | D1 antag | D1 ag | USP2a block | GALK inhibitor | Eya2 inh
COc1ccc(/C=C/C(=O)Nc2cccc(F)c2)cc1 | -1 | 9 | -1 | x | x | x
Cc1ccc(C)c(OCCCNC2CCCC2)c1C | -4 | -35* | 42* | -11% | 0% | -7%
Cc1nnc(SC(C)C(=O)Nc2ccc(Cl)cn2)n1Cc1ccccc1 (stereo not drawn) | 0 | 30 | 2 | -2% | 8% | -2%
N/C(=N\OC(=O)c1cc(Br)ccc1Cl)c1cccnc1 | -3 | -2 | 1 | 0% | -1% | 13%
Cc1cc2c(s1)c(C=O)c(C(=O)NCc1ccccc1F)n2C | -6 | -13 | 2 | -2% | x | -21%
CN1CCc2c(sc3c2C(=O)NC(c2ccc(OC(=O)c4ccc(Cl)cc4)cc2)N3)C1 (stereo not drawn) | 1 | 0 | 145* | x | x | x
CC(=O)c1ccc(NC(=O)c2sc(-n3nc(C)c(Cc4ccc5c(c4)OCO5)c3C)nc2C)cc1 | -1 | -4 | 1 | x | x | x
COc1ccc(N=Nc2[nH]c3ccc(C)cc3c2O)cc1 | -7 | 5 | 0 | 3% | 1% | -2%
COc1ccc(-c2c3c(=O)n(C)c(=O)n(C)c3c3n2-c2ccccc2NC3c2ccc(O)cc2O)cc1 (stereo not drawn) | -1 | 0 | 1 | x | x | x
NC(=O)c1cccc(C[C@H](C(=O)O)N2C(=O)c3ccc(C(=O)O)cc3C2=O)c1 | 3 | -17 | 4 | 3% | x | 4%
Oc1ccc(C[C@@H]2CNCCN2CCc2cc(C(F)(F)F)cc(C(F)(F)F)c2)cc1 | -2 | 13 | 40* | -1% | x | 10%
CCCCCn1c(C(C)NC(=O)CCC)nc2ccccc21 (stereo not drawn) | -5 | -30* | 0 | -1% | 1% | -20%
Cc1ccc2c(=O)c(C(=O)c3cccc(Cl)c3)cn(CC(=O)Nc3ccccc3C(F)(F)F)c2n1 | -2 | -5 | 5 | x | x | x
CC(C)ON([C@@H](C(=O)NO)C(C)C)S(=O)(=O)c1ccc(-c2ccccc2)cc1 | x | x | x | x | x | 0%
COc1ccc(CCNc2oc(COc3ccc(Br)cc3)nc2C#N)cc1OC | x | -32* | 2 | 2% | 4% | 16%
COc1c(Cl)cc(C(=O)Nc2ccccc2-c2ccccc2)cc1Cl | 3 | -31* | 3 | 1% | 2% | -6%
N#CC1=C(N)N(c2ccccc2)C(c2cccc([N+](=O)[O-])c2)C1(C#N)C#N (stereo not drawn) | -10 | -30* | -1 | -1% | -4% | -4%
Cc1ccc(-c2nc3n(n2)C(c2ccccc2C)C=C(c2ccc(Cl)cc2)N3)cc1 (stereo not drawn) | -1 | -3 | 14 | x | x | x
Cc1ccc(CNC(=O)c2cn(C)c3ccc(S(=O)(=O)N4CCC(C)CC4)cc3c2=O)cc1 | 1 | -18 | -1 | x | x | x
CCn1c(SCc2ccc(Cl)cc2Cl)nc2nc3c(cc2c1=O)CCCC3 | 1 | -43* | 1 | 1% | -1% | -1%
O=C(NC1CC(=O)N(c2ccc(F)cc2)C1)C1CC1 (stereo not drawn) | -2 | x | 0 | x | x | x
O=C(COC(=O)C1(c2ccccc2F)CCCC1)NCc1ccc2c(c1)OCO2 | -7 | -23 | 11 | 1% | -1% | -7%
CNC(=O)c1cnc2sc(N3CCCCCC3)nn2c1=O | 0 | -6 | 2 | x | x | x
O=C(COc1ccccc1)N(Cc1nnc(-c2ccccc2Cl)o1)C1CC1 | 1 | -10 | 1 | 2% | x | -9%
COC(=O)c1ccc(OCC2c3cc(OC)c(OC)cc3CCN2C(=O)c2ccc(F)cc2)cc1 (stereo not drawn) | -3 | -39* | 8 | x | x | x
CC(=O)c1cccc(NC(=O)COc2nsnc2N2CCOCC2)c1 | -5 | -35* | 6 | 1% | 2% | 4%

From PubChem BioAssay
